# Experimental data: the supplement of paper PMC8387472
# Counter-ions that a name gives are not always drawn. ± gives the standard deviation of the averaged measurements.
# Tested on: mESC LDLR-Dup GFP reporter (SpCas9 MH-deletion repair)
# Assay: fraction of GFP+ cells relative to DMSO control (fold change); higher = more MH-deletion repair to in-frame LDLR (or more editing)
# Settings: 2 µM; 7 days post-transfection
row,SMILES,fraction of GFP+ cells
1,CC(C)(Oc1ccc(CCNC(=O)c2ccc(Cl)cc2)cc1)C(=O)O [Bezafibrate],1.52 ± 0.58
2,O=C(O)[C@]1(Cc2cccc(Nc3nccs3)n2)CC[C@@H](Oc2cccc(Cl)c2F)CC1,1.82 ± 0.2
3,COc1nc(OCc2cccc(-c3ccccc3)c2C)ccc1CNCCNC(C)=O [bms202 (PD-1/PD-L1 inhibitor 2],1.04 ± 0.3
4,C=CC(=O)N1C/C(=C\c2ccc([N+](=O)[O-])cc2)C(=O)/C(=C/c2ccc([N+](=O)[O-])cc2)C1,0.723 ± 0.13
5,Nc1nc(OCC2CCCCC2)c2[nH]cnc2n1,0.88 ± 0.14
6,CN(C)Cc1ccc(-c2nc3cccc4c3n2CCNC4=O)cc1,0.517 ± 0.015
7,NC(=O)c1ccccc1 [Benzamide],1.01 ± 0.07
8,CN(CCOc1ccc(CC2SC(=O)NC2=O)cc1)c1ccccn1 (centres undefined) [Rosiglitazone maleate],1.52 ± 0.23
9,CNC1CCCN(c2c(F)cc3c(=O)c(C(=O)O)cn(C4CC4)c3c2OC)C1 (centres undefined) [Balofloxacin],0.978 ± 0.15
10,O=C1C[C@@H](c2ccc(O)cc2)Oc2cc(O)cc(O)c21 [Naringenin],0.997 ± 0.18
11,CN(C)C(=O)c1cc2cnc(Nc3ccc(N4CCNCC4)cn3)nc2n1C1CCCC1 [Ribociclib (LEE011)],1.04 ± 0.21
12,O=c1cc(-c2cccc3c2Sc2ccccc2S3)oc(N2CCOCC2)c1,0.661 ± 0.19
13,"C[C@@H](CN1CC(=O)NC(=O)C1)N1CC(=O)NC(=O)C1 [Dexrazoxane HCl (ICRF-187, ADR-529)]",1.05 ± 0.24
14,O=C(O)c1ccc2c(c1)nc(Nc1cccc(Cl)c1)c1ccncc12 [Silmitasertib (CX-4945)],0.655 ± 0.32
15,COCCCc1sc(-c2ccccc2)nc1C(=O)Nc1ccccc1-c1nc2cc(CN3CCCC3)cnc2s1,1.15 ± 0.33
16,CCn1cc(-c2ccnc3[nH]c(-c4cccc(CN(C)C)c4)cc23)c(-c2ccc(NC(=O)N(C)C)cc2)n1,0.251 ± 0.13
17,CCCCCCCCCCCCCC(=S)NCCCC[C@H](NC(=O)OCc1ccccc1)C(=O)Nc1ccccc1 [Thiomyristoyl],0.948 ± 0.9
18,O=c1c(O)c(-c2ccc(O)c(O)c2)oc2cc(O)ccc12 [Fisetin],1.39 ± 0.39
19,OCc1ccc(-c2ccc(-c3ccc(CO)s3)o2)s1,0.657 ± 0.23
20,CC(NC(=O)c1ccccc1/N=C/c1c(O)ccc2ccccc12)c1ccccc1 (centres undefined) [Sirtinol],1.45 ± 0.24

row,SMILES,fraction of GFP+ cells
1,O=NN(CCCl)C(=O)NC1CCCCC1 [Lomustine],1.11 ± 0.11
2,CN(N=O)C(=O)NC1C(O)OC(CO)C(O)C1O (centres undefined) [Streptozotocin (STZ)],2.1 ± 0.29
3,CNCc1ccc(-c2cc(-c3nc(-c4ccc(S(=O)(=O)C(C)C)cc4)cnc3N)on2)cc1,0.301 ± 0.12
4,Cn1nnc2c(C(N)=O)ncn2c1=O [Temozolomide],0.998 ± 0.33
5,N=C1CCCN1Cc1[nH]c(=O)[nH]c(=O)c1Cl [Tipiracil hydrochloride],0.837 ± 0.26
6,O=C(O[C@@H]1Cc2c(O)cc(O)cc2O[C@@H]1c1cc(O)c(O)c(O)c1)c1cc(O)c(O)c(O)c1 [(-)-Epigallocatechin Gallate],0.828 ± 0.097
7,CC(C)(CNC(=O)c1cccc(-c2noc(C(F)(F)F)n2)c1)c1coc(-c2ccccc2)n1,0.849 ± 0.2
8,COc1c2ccoc2cc2oc(=O)ccc12 [Bergapten],0.969 ± 0.32
9,O=C(Nc1ccncc1)c1cc([N+](=O)[O-])ccc1Cl,1.74 ± 0.44
10,CS(=O)(=O)c1ccc(-c2cnc(N)c(C(=O)Nc3ccccc3)n2)cc1,0.582 ± 0.061
11,O=C(NCCS(=O)(=O)c1ccc(C(F)(F)F)cn1)c1ccc(Cl)cc1,1.39 ± 0.63
12,CN1CCc2c(c3ccccc3n2Cc2ccc(C(=O)NO)cc2)C1 [Tubastatin A],0.802 ± 0.093
13,COc1cc2c(cc1O)CC[C@@H]1[C@@H]2CC[C@]2(C)[C@@H](O)CC[C@@H]12 [2-Methoxyestradiol (2-MeOE2)],0.441 ± 0.088
14,C[C@@H](N)[C@H]1CC[C@H](C(=O)Nc2ccncc2)CC1,1.31 ± 0.91
15,CCN(CC)CCCC(C)Nc1ccnc2cc(Cl)ccc12 (centres undefined) [Chloroquine Phosphate],0.703 ± 0.14
16,CCc1nc(N)nc(N)c1-c1ccc(Cl)cc1 [Pyrimethamine],1.5 ± 1.2
17,O=S(=O)(N=Cc1c(O)ccc2ccccc12)c1cccs1,1.15 ± 0.65
18,"CC[C@H](CO)Nc1nc(NCc2ccccc2)c2ncn(C(C)C)c2n1 [Roscovitine (Seliciclib,CYC202)]",1.06 ± 0.096
19,C[C@H](CN(C)C)Oc1nc(Nc2cc3cccc(Cl)c3cn2)cnc1C#N,1.28 ± 0.15
